According to PubChem BioAssay AID556 (SRMLSC, 2006):
Out of some 65,000 compounds screened, about 320 (0.49%) were called active.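 Rule for the calls: active = the 320 compounds with the highest percent inhibition in the single-dose primary screen, excluding strongly autofluorescent ones (cut at about 32% in these data); inactive = the rest, inconclusive results apart.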 For the sample, actives were picked, then their nearest neighbours and some compounds at random.

System: diphosphomevalonate decarboxylase (Streptococcus pneumoniae D39)
Experiment: diphosphomevalonate decarboxylase activity blockers – biochemical, PK/LDH-coupled NADH fluorescence, primary screen (AID 556);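 for inhibition: kinetic rate of NADH fluorescence loss reporting ADP formed by the decarboxylase; 0% = full reaction rate with carrier and 100% = no-substrate background rate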
Conditions: purified DPM-DC, at 10 µM
[1] = stronger effect = higher value unless noted
[2] = measured here: pilot screen trials, stronger effect = higher value

Cc1ccc(OS(=O)Nc2cccc3nccnc23)cc1 (centres undefined)
inhibition [1]: inactive

CCCCSc1nnc(-c2ccc(NC(=O)CC)cc2)n1C
inhibition [1]: 6% (inactive)

CC1CCc2sc3nc(N4CCN(CCO)CC4)n4ncnc4c3c2C1 (centres undefined)
inhibition [1]: inactive

N#Cc1c2c(c(N3CCN(CCO)CC3)n3c1nc1ccccc13)CCCC2
inhibition [1]: inactive

CCC(=O)N(Cc1cc2cc(OC)ccc2[nH]c1=O)c1ccccc1C
inhibition [1]: 16% (inactive)

O=C(Cn1c(=O)n(Cc2ccco2)c(=O)c2ccccc21)NCC1CCCO1 (centres undefined)
inhibition [1]: inactive

O=C(CSc1nc2ccccc2o1)N1CCN(c2ccc(Cl)cc2)CC1
inhibition [1]: 0.5% [measured here: pilot screen trials, stronger effect = higher value]
outcome [1]: inactive

CC(CNC(=O)c1ccc(Br)o1)NC(=O)c1ccc(Br)o1 (centres undefined)
inhibition [1]: 2% (inactive)

CCc1nnc(NC(=O)c2cccs2)s1
inhibition [1]: 5% (inactive)

CCCn1c(SCC(=O)Nc2cccc(C(=O)OCC)c2)nnc1-c1ccoc1C
inhibition [1]: 2% (inactive)

CCC1=[N+]([O-])C(C)(/C(C)=N\O)N(O)C1(C)C (centres undefined)
inhibition [1]: inactive

CN(c1nc2ccccc2n2c(-c3ccco3)nnc12)S(=O)(=O)c1ccccc1
inhibition [1]: 48% (active)

c1coc(-c2nc3nc4ccccc4n3nc2-c2ccco2)c1
inhibition [1]: 4% (inactive)

CC(=O)Nc1ccc(S(=O)(=O)N2CCCC2C(=O)O)cc1 (centres undefined)
inhibition [1]: inactive

CCOc1cccc(-n2nnnc2-c2ccc(OC)cc2)c1
inhibition [1]: 4.5% [measured here: pilot screen trials, stronger effect = higher value]
outcome [1]: inactive

O=C(Cc1cccs1)N1CCCC(c2nc(-c3ccc(S(=O)(=O)N4CCCC4)cc3)no2)C1 (centres undefined)
inhibition [1]: inactive

CCOC(=O)c1ccc(N2C(=O)CC(N3CCC(C(=O)OCC)CC3)C2=O)cc1 (centres undefined)
inhibition [1]: inactive

O=C(NC12CC3CC(CC(C3)C1)C2)N1CCCC(CO)C1 (centres undefined)
inhibition [1]: inactive

CC(=O)Oc1cc2c(C(=O)NCCN3CCOCC3)c(C)oc2c2ccccc12
inhibition [1]: inactive

CN(C)c1ccc(NC(=O)c2ccncc2)c2ccccc12
inhibition [1]: 0% [measured here: pilot screen trials, stronger effect = higher value]
outcome [1]: inactive

Cn1c(=O)[nH]c(=O)c2c1nc(CN1CCN(c3ccccc3F)CC1)n2CCc1ccccc1
inhibition [1]: inactive

Cc1cc(C)n(C(=O)c2ccc(C)c(S(=O)(=O)N3CCOCC3)c2)n1
inhibition [1]: inactive

Cc1cccc(C2c3c(n(C)c(=O)n(C)c3=O)N=C3c4ccccc4C(=O)C32)c1 (centres undefined)
inhibition (stronger effect = higher value): 4% (inactive)
inhibition [2]: 1%

COc1ccc(-c2c3c(=O)n(C)c(=O)n(C)c3cn2NC(C)=O)cc1
inhibition [1]: 20% (inactive)

COc1ccc(C2C3=C(OC(C)=O)c4ccccc4C3=Nc3c2c(=O)n(C)c(=O)n3C)cc1 (centres undefined)
inhibition (stronger effect = higher value): 70% (active)
inhibition [2]: 3.5%

O=C(O)c1cc(S(=O)(=O)N2CCCCCC2)c(Cl)cc1Cl
inhibition [1]: inactive

COc1ccccc1N1CCN(C(=O)c2ccc(S(=O)(=O)N3CCCCC3)cc2)CC1
inhibition [1]: inactive

COC(=O)c1cccc(NC(=O)CN2CCC(NC(=O)c3cc(OC)c(OC)c(OC)c3)CC2)c1
inhibition [1]: inactive

O=C(Nc1cccc2cccnc12)c1cccc(N2C(=O)CCC2=O)c1
inhibition [1]: 3% (inactive)

C=C(C)CSc1nc(N)c2c3c(sc2n1)CCC3
inhibition [1]: 6% (inactive)

COc1cc(Cl)c(C)cc1NC(=O)CSc1nnc(-c2cccnc2)n1Cc1ccco1
inhibition [1]: inactive

O=C(Nc1ccccc1F)c1cc(S(=O)(=O)N2CCCCC2)cs1
inhibition [1]: inactive

COc1ccc(-c2c(C)nn3c(N4CCC(C(=O)N5CCCCC5)CC4)cc(C)nc23)cc1OC
inhibition [1]: inactive

CCCS(=O)(=O)Nc1c(C(=O)O)[nH]c2ccccc12
inhibition [1]: 8% [measured here: pilot screen trials, stronger effect = higher value]
outcome [1]: inactive

Cc1ccc(C)c(N2CCN(C(=O)CCCCn3c(=O)[nH]c4ccccc4c3=O)CC2)c1
inhibition [1]: inactive

COc1ccc(C(C)=O)cc1COC(=O)Cn1cnc2ccccc2c1=O
inhibition [1]: inactive

O=S(=O)(c1ccc(F)cc1)N1CCN(Cc2ccccc2C(F)(F)F)CC1
inhibition [1]: inactive

CCOc1c(N2CCCCC2)c(=O)c1=O
inhibition [1]: inactive

O=C(CSCc1cccs1)N1CCCC1
inhibition [1]: 0% [measured here: pilot screen trials, stronger effect = higher value]
outcome [1]: inactive

Cc1c2cn[nH]c(=O)c2c(C)n1Cc1ccc(F)cc1
inhibition [1]: inactive

CCS(=O)(=O)n1nc(-c2ccccc2)nc1SCc1ccccc1
inhibition [1]: inactive

CC1=C(C(=O)Nc2ccccc2)C(c2cccs2)C(C#N)=C(SCC#N)N1 (centres undefined)
inhibition (stronger effect = higher value): 1% (inactive)
inhibition [2]: 3%

CC1CCCN(Cc2nc3c(c(=O)n(C)c(=O)n3C)n2CC(=O)c2ccccc2)C1 (centres undefined)
inhibition [1]: inactive

Cc1cc(Nc2cccc(F)c2)n2ncnc2n1
inhibition [1]: inactive

Cc1cc(C)c(C#N)c(SCc2[nH]nc3c2C(c2ccccc2)C(C#N)=C(N)O3)n1 (centres undefined)
inhibition [1]: 0% [measured here: pilot screen trials, stronger effect = higher value]
outcome [1]: inactive

CC(C[N+](C)(C)C)OC(N)=O (centres undefined)
inhibition (stronger effect = higher value): 1% (inactive)
inhibition [2]: 0%

CCOC(=O)CSC1=C(C#N)C(c2ccco2)C(C(=O)OCc2ccccc2)=C(C)N1 (centres undefined)
inhibition [1]: 11% (inactive)

NC(=O)c1ccccc1NC(=O)c1ccccc1F
inhibition [1]: inactive

Cc1nc2ncnn2c(C)c1CCC(=O)N1CCN(C(=O)c2ccco2)CC1
inhibition [1]: inactive

O=C(c1ccccc1)c1ccc(OC(=O)N2CCCC2)cc1
inhibition [1]: inactive

COC(=O)c1ccccc1NC(=O)Cn1nc(C(F)(F)F)c2c1CCC2
inhibition [1]: inactive

CCN=C1SC(CC(=O)Nc2ccc(C)cc2)C(=O)N1CC (centres undefined)
inhibition [1]: inactive

Cc1ccccc1Nc1nnc(C)c(=O)[nH]1
inhibition [1]: 2% (inactive)

CCSc1nc2c(c(=O)[nH]1)C(c1cccnc1)C(C(=O)OC(C)C)=C(C)N2 (centres undefined)
inhibition [1]: 0% [measured here: pilot screen trials, stronger effect = higher value]
outcome [1]: inactive

COc1ccc(NC(=O)CCNC(=O)Cn2ccc3ccccc3c2=O)c(OC)c1
inhibition [1]: 1.5% [measured here: pilot screen trials, stronger effect = higher value]
outcome [1]: inactive

CCOC(=O)CSc1nnc(NC(=O)c2cccc(S(=O)(=O)N3CCCC3)c2)s1
inhibition [1]: inactive

C=CCNC(=O)c1ccc(C)c(Br)c1
inhibition [1]: inactive

CCN(CC)CCNC(=O)C1c2ccccc2C(=O)N(C)C1c1cn(C)c2ccccc12 (centres undefined)
inhibition [1]: inactive

COc1ccccc1CNCc1cccs1
inhibition [1]: inactive

COC(=O)c1cc(C(=O)CSc2nc(C)cc(C)n2)ccc1O
inhibition [1]: inactive

CCOC(=O)Cc1csc(NC(=O)CN(C)S(=O)(=O)c2ccc3c(c2)CCC(=O)N3)n1
inhibition [1]: 0% [measured here: pilot screen trials, stronger effect = higher value]
outcome [1]: inactive

COc1ccc(OC)c(CNC(=O)CCc2nc(-c3cccs3)no2)c1
inhibition [1]: inactive

Cc1nnc(SCCCn2c(N3CCCCC3)nc3c2c(=O)[nH]c(=O)n3C)s1
inhibition [1]: 1% [measured here: pilot screen trials, stronger effect = higher value]
outcome [1]: inactive

Cc1ccc(C(=O)OCC(=O)NCc2ccc3c(c2)OCO3)s1
inhibition [1]: 14% (inactive)

C=CCn1c(=O)c2ccccc2n2c(SCC(=O)N3CCCc4ccccc43)nnc12
inhibition [1]: inactive

CCCn1cc(SCC(N)=O)c2ccccc21
inhibition [1]: 0% [measured here: pilot screen trials, stronger effect = higher value]
outcome [1]: inactive

CCCn1c(=O)c2ccccc2n2c(SCC(=O)/C(C#N)=C(\C)N)nnc12
inhibition [1]: 34% (active)

COC(=O)c1ccccc1NC(=O)CN(Cc1ccccc1)S(C)(=O)=O
inhibition [1]: 5% (inactive)

CC(=O)c1ccc(N2C(=NC(=O)C(C)C)SC3CS(=O)(=O)CC32)cc1 (centres undefined)
inhibition [1]: 14% (inactive)

CCOCCN(C=O)c1cccc(OC)c1
inhibition [1]: inactive

COc1ccc(-c2ccnc(SCC(=O)N3CCOCC3)n2)cc1
inhibition [1]: inactive

COc1cc(NS(=O)(=O)c2ccc(NC(C)=O)cc2)cc(OC)c1
inhibition [1]: inactive

CCC(=O)Nc1sc(C(=O)N2CCCCC2)c(C)c1C#N
inhibition [1]: inactive

O=C(CNC(=O)c1ccco1)OCC(=O)c1ccccc1
inhibition [1]: 14% (inactive)

Cc1ccc2nc(NC(=O)C3CCN(S(=O)(=O)c4ccc5c(c4)oc(=O)n5C)CC3)sc2c1
inhibition [1]: inactive

CCS(=O)(=O)n1nc(-c2ccc(OC)cc2)nc1SC
inhibition [1]: inactive

Cc1ccccc1C(=O)Nc1cccc(-c2nnc(SCC(=O)O)n2C)c1
inhibition [1]: 3% (inactive)

Cn1c(SCC(=O)Nc2cccc(O)c2)nnc1-c1ccc(S(=O)(=O)N2CCOCC2)cc1
inhibition [1]: inactive

Cn1c(SCC(=O)N2CCOCC2)nnc1-c1ccc(NC(=O)c2ccccc2F)cc1
inhibition [1]: 100% (active)

O=C1OC(NC(=O)c2ccccc2)C(N2CCOCC2)=C1Cl (centres undefined)
inhibition [1]: 9% (inactive)

CCOc1ccc(-n2c(SC(C)C(=O)OC)nc3c(c2=O)SCC3)cc1 (centres undefined)
inhibition [1]: 1% (inactive)

O=C(NCc1ccccn1)c1cnc2sccn2c1=O
inhibition [1]: 27% (inactive)

CC(C)Cc1cc(C(=O)Nc2cc(Br)ccc2O)no1
inhibition [1]: inactive

CCCC(C)n1[nH]c(=O)c2c(C)cc(C)nc21 (centres undefined)
inhibition [1]: inactive

Cc1nnc(SCC(=O)N(C(C)C)C(C)C)nc1C
inhibition (stronger effect = higher value): 4% (inactive)
inhibition [2]: 0%

CC(C)(C)c1ccc(NC(=O)NCc2ccco2)cc1
inhibition [1]: inactive

CCCn1c(SCC(=O)c2ccc3c(c2)OCCO3)nnc1C(C)C
inhibition [1]: 4% (inactive)

CS(=O)(=O)N1CCN(C(=O)Cc2ccccc2)CC1
inhibition [1]: inactive

CC1(C)Cc2cccc(OCC(=O)Nc3nccs3)c2O1
inhibition [1]: inactive

CCOC(=O)C1CCCN(C(=O)c2sc3nc(C)nc(N4CCOCC4)c3c2C)C1 (centres undefined)
inhibition [1]: inactive

O=C(CN1CCN(c2ccccn2)CC1)NCc1cccs1
inhibition [1]: inactive

CC(C)COC(=O)C1C2C=CC3(CN(C(C)c4ccc(Br)cc4)C(=O)C13)O2 (centres undefined)
inhibition (stronger effect = higher value): 22% (inactive)
inhibition [2]: 0%
